PubChem BioAssay

How the values were obtained:
[1] = tested on: Botulinum neurotoxin type F light chain protease (Clostridium botulinum); experiment: Botulinum neurotoxin type F light chain protease inhibition, multiplex microsphere flow cytometry, validation set (AID 588459); details: multiplex microsphere protease substrate cleavage assay, at 10 µM, hits give high values
[2] = molecular target: Botulinum neurotoxin type A (Clostridium botulinum) (UniProt P0DPI0); experiment: BoNT/A light chain protease inhibitors, biochemical, multiplex microsphere flow cytometry, validation set (AID 588460); details: at 10 µM, hits give high values
[3] = molecular target: Lethal factor (Bacillus anthracis) (UniProt P15917); experiment: Lethal factor protease inhibitors, Bacillus anthracis, multiplex microsphere cleavage assay, validation set (AID 588461); details: flow cytometry, at 10 µM, hits give high values

Measured: inhibition

Sequence of Lethal factor (Bacillus anthracis) (P15917 whole entry, looked up): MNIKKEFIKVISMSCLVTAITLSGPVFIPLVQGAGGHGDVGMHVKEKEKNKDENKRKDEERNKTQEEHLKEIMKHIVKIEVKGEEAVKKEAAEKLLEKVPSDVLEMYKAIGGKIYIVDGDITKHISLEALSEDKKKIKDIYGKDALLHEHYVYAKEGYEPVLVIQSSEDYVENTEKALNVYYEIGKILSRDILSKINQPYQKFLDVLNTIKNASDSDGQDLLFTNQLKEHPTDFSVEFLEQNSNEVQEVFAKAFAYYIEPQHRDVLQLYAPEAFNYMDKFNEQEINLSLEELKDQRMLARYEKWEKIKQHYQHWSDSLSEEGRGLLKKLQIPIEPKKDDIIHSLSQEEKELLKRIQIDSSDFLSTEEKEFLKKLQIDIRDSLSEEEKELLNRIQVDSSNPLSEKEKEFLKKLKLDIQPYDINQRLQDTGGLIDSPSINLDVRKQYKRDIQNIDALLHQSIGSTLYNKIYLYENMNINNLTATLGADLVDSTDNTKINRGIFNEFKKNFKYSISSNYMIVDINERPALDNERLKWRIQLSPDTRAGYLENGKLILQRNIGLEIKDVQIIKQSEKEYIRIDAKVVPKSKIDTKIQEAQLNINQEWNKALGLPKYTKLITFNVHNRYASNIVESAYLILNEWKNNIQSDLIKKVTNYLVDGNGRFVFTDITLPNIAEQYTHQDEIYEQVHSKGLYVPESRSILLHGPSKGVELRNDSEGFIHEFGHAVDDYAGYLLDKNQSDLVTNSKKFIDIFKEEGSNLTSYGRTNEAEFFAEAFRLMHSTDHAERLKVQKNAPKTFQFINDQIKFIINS
Sequence of Botulinum neurotoxin type A (Clostridium botulinum) (P0DPI0 whole entry, looked up): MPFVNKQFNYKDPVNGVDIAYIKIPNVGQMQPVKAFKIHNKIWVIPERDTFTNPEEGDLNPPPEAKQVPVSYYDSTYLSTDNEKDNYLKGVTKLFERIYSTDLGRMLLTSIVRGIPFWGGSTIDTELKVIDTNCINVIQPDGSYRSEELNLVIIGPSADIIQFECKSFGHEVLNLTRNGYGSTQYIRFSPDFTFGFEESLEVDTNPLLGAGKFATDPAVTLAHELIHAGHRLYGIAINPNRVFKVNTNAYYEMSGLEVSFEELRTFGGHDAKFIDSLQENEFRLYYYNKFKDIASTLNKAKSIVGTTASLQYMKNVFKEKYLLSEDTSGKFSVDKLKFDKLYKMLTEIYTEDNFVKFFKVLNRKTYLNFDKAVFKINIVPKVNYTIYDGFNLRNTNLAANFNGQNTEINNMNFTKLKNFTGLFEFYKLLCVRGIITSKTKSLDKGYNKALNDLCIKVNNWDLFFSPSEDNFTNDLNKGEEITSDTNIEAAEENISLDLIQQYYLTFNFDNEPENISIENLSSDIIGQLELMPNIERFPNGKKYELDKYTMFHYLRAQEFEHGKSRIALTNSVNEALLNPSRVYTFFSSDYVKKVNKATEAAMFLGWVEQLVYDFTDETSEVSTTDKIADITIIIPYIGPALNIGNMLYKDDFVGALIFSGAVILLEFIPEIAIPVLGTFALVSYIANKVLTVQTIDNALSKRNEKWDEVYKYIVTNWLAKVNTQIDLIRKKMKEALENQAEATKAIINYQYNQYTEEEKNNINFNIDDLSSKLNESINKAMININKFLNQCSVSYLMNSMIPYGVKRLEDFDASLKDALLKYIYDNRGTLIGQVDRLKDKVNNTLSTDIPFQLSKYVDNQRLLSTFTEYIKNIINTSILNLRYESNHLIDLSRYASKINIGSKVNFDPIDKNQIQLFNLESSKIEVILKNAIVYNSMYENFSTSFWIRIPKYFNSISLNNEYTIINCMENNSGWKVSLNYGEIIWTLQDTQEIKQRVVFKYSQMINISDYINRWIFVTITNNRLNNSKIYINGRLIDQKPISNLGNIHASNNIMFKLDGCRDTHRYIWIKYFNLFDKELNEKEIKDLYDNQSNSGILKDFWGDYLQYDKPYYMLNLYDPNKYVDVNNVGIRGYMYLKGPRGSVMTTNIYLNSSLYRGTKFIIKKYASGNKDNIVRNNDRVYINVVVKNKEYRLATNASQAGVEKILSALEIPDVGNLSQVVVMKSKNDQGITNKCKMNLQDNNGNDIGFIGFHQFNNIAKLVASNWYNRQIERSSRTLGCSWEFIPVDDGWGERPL

COc1ccc(C2CC(c3c(O)cc(C)oc3=O)=NCCS2)c(OC)c1 (configuration not stated)
inactive: [1] 4.5% | [2] 2% | [3] 4.3%

CC1(C)C(=O)OC(c2cccs2)C2(CCCCC2)C1=O (configuration not stated)
inactive: [1] -2.1% | [2] -1.3% | [3] -6.2%

CCOC(=O)C1C2C=CC3(CN(c4ccc(Cl)c(F)c4)C(=O)C13)O2 (configuration not stated)
inactive: [1] 2.9% | [2] -2.3% | [3] 6.8%

O=C(O)CCCCCN1C(=O)C(=O)/C(=C(/O)c2ccccc2)C1c1ccccc1 (configuration not stated)
inactive: [1] 0.2% | [2] 0.9% | [3] -6.7%

C[N+](C)(C)CCCC(=O)c1ccc2c(c1)OCO2
inactive: [1] -4% | [2] -1.8% | [3] -6%

CCc1nc2ccccc2c(NC(=O)CN2CC(C)CC(C)C2)c1C (configuration not stated)
inactive: [1] -2% | [2] 0.8% | [3] 0.9%

COc1ccc(S(=O)(=O)N2CCN(C(=O)COc3ccc4c(C)cc(=O)oc4c3)CC2)cc1
inactive: [1] 2.4% | [2] 0.1% | [3] -0.8%

O[C@@H](CNC[C@H](O)c1ccccc1)c1ccccc1
inactive: [1] 3.9% | [2] 1.5% | [3] 4.2%

O=C(/C=C/c1ccc2c(c1)OCO2)c1ccccn1
inactive: [1] -2.7% | [2] -0.2% | [3] -2.8%

C[C@]12CC[C@@H]3c4ccc(O)cc4C(=O)C[C@H]3[C@@H]1CC[C@@H]2O
inactive: [1] 1.2% | [2] -1.3% | [3] -6.8%

COc1cc(-c2nnc(-c3cccs3)o2)cc(OC)c1OC
inactive: [1] 1.3% | [2] 1.7% | [3] 4.3%

O=C(O)C1[C@H]2C(=O)N(C3CCCC3)C[C@]23C=C[C@H]1O3 (some centres not stated)
inactive: [1] 6.7% | [2] 1.3% | [3] 5.6%

Cc1ccc(CN2CCN(CCCc3ccccc3)CC2CCO)cc1 (configuration not stated)
inactive: [1] 0.2% | [2] -0.2% | [3] -3.4%

C=CCn1c(SCC(=O)NC2CCCCC2)nc2ccccc2c1=O
inactive: [1] -0.1% | [2] -1.1% | [3] -3.5%

COc1cc2c(cc1OC)C(=S)NC(C)(C)C2
inactive: [1] 2.8% | [2] -0.8% | [3] 2.9%

CC12CCC(C(=O)NNc3ccccc3)(C(=O)C1=O)C2(C)C (configuration not stated)
inactive: [1] 1.1% | [2] 0.4% | [3] -3.4%

Nc1ccc(S(=O)(=O)NC(=O)c2ccccc2)cc1
inactive: [1] 1.2% | [2] 1.3% | [3] -2.7%

CC(NC(=O)c1ccc(OC2CCN(Cc3ccccn3)CC2)cc1)c1ccccc1 (configuration not stated)
inactive: [1] 2.8% | [2] 0.5% | [3] 3.4%

CCOc1ccc2ccccc2c1C(=O)N[C@@H]1C(=O)N2[C@@H]1SC(C)(C)[C@@H]2C(=O)O
inactive: [1] 5.4% | [2] 1.2% | [3] 0.3%

CN(C)[C@@H]1C(=O)C(C(N)=O)=C(O)[C@@]2(O)C(=O)C3=C(O)c4c(O)ccc(Cl)c4[C@@H](O)[C@H]3C[C@@H]12
inactive: [1] -5.8% | [2] -0.3% | [3] -4.5%

COc1ccc(C=O)c(OC)c1
inactive: [1] -0.3% | [2] -0.5% | [3] 0.2%

Cc1cccc(Oc2coc3cc(OC(=O)c4cncc(Br)c4)ccc3c2=O)c1
inactive: [1] 2.1% | [2] 0.8% | [3] 2%

Cc1nc(N)nc2c1CCCC2
inactive: [1] 2.4% | [2] 1.2% | [3] 4.9%

O=C(CN1CC[n+]2c(-c3cccs3)csc21)c1ccc(Br)cc1
inactive: [1] 0.8% | [2] -0.2% | [3] -1.6%

CC(C)c1ccc(/C=C/C(=O)O)cc1
inactive: [1] 1.6% | [2] -0.1% | [3] 11%

CN(CCCN1CCOCC1)Cc1cn(C)nc1-c1ccccc1F
inactive: [1] 0% | [2] -0.8% | [3] -6.1%

Cc1ccc(S(=O)(=O)Oc2ccccc2/C=N/N=C(N)N)cc1
inactive: [1] 0.8% | [2] 1.3% | [3] -7.6%

CC(C)C1CC(CCNCc2ccc(N(C)C)cc2)(c2ccccc2)CCO1 (configuration not stated)
inactive: [1] -3.7% | [2] -1.8% | [3] -9.1%

COc1cc(/C=C/C(=O)N2CCCC2)cc(OC)c1OC
inactive: [1] -1.5% | [2] 0.4% | [3] 4.4%
